About 8,800 targets were measured; listed, in parts, are those with a hit and a random draw of the rest. About 0.5% of all pairs of compound and target were hits.
How the values were obtained:
Experiment in all cases: log2 fold change, soluble protein after heating vs DMSO (PISA); higher = thermal stabilisation; K562 lysate, 10 uM; active = over 0.2 and 3.5 SD of the protein, either way, in both replicates (recomputed)
[1] = compound: NCC(=O)Nc1ccc(-n2nc(C(F)(F)F)cc2-c2ccc3c(ccc4ccccc43)c2)cc1
Summary of the method: (§1)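 Quantification was by TMTpro 16plex LC-MS/MS with equalised channel sums, applied to the supernatant after 21,000xg for 90 min. Samples were crude K562 extract at 1 mg/mL protein in PBS pH 7.4 with 1 mM MgCl2, treated with 10 μM compound for 30 min, heated for 3 min across 48°C-58°C, pooled and brought to 0.5% NP-40 at 4°C. Values are log-two fold changes in thermal stability relative to solvent controls, from duplicates.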

vorinostat = compound: O=C(CCCCCCC(=O)Nc1ccccc1)NO [vorinostat]
Summary of the method: as §1

silmitasertib = compound: O=C(O)c1ccc2c(c1)nc(Nc1cccc(Cl)c1)c1ccncc12 [silmitasertib]
Summary of the method: as §1

[2] = compound: O=C1NC(=O)C(c2cnc3ccccn23)=C1c1cn2c3c(cc(F)cc13)CN(C(=O)N1CCCCC1)CC2
Summary of the method: as §1

entospletinib = compound: c1cn2cc(-c3ccc4cn[nH]c4c3)nc(Nc3ccc(N4CCOCC4)cc3)c2n1 [entospletinib]
Summary of the method: as §1

Measured: log2 fold change

SEC62 (UniProt Q99442)
inactive: [1] 0.036 | vorinostat 0.133 | silmitasertib 0.015 | [2] 0.007 | entospletinib -0.019

RNF123 (UniProt Q5XPI4)
active: vorinostat -0.385
inactive: [1] 0.014 | silmitasertib -0.016 | [2] -0.002 | entospletinib 0

RAC2 (UniProt P15153)
inactive: [1] -0.073 | silmitasertib 0.024 | [2] 0.102 | entospletinib 0.024
active: vorinostat -0.25

RNASEL (UniProt Q05823)
inactive: [1] -0.005 | silmitasertib 0.055 | [2] -0.021 | entospletinib -0.023
active: vorinostat -0.298

RNF170 (UniProt Q96K19)
inactive: [1] -0.003 | vorinostat 0.004 | silmitasertib 0.169

RDX (UniProt P35241)
Chain of UniProt P35241 (P35241 whole entry, looked up): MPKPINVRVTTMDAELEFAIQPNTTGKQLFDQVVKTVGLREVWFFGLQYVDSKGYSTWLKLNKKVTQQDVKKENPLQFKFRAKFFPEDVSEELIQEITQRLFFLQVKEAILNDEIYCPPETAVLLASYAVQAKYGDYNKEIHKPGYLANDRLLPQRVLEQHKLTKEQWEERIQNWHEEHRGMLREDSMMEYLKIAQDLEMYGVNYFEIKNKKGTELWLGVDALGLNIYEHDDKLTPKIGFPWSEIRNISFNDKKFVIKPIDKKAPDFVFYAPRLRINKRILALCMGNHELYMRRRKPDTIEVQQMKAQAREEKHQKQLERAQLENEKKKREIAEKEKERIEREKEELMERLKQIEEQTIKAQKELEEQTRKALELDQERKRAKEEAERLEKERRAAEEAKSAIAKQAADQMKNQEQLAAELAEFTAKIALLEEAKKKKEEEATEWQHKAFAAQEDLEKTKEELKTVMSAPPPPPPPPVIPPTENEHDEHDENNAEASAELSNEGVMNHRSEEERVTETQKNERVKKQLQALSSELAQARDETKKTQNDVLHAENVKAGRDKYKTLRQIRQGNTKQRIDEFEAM
inactive: [1] 0.002 | vorinostat 0.129 | silmitasertib -0.017 | [2] -0.008 | entospletinib 0.023

SEH1L isoform 1 (UniProt Q96EE3)
inactive: [1] 0.056 | vorinostat -0.001 | silmitasertib -0.02 | [2] -0.008 | entospletinib -0.011

R3HCC1 (UniProt Q9Y3T6)
Chain of UniProt Q9Y3T6 (Q9Y3T6 whole entry, looked up, one chain of several): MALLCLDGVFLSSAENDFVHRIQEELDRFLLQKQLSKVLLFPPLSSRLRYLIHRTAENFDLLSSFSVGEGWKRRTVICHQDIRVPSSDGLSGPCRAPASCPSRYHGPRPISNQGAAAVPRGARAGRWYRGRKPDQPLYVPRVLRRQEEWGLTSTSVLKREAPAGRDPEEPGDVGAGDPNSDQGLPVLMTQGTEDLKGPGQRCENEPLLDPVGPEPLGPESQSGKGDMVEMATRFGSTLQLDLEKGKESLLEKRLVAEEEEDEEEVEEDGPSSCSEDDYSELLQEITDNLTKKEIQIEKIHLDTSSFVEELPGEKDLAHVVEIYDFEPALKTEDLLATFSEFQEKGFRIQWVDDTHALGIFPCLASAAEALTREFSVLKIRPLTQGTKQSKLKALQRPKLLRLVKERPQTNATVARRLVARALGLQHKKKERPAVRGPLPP
inactive: [1] 0.045 | silmitasertib -0.036 | [2] -0.002 | entospletinib 0.067
active: vorinostat -0.259

SCCPDH (UniProt Q8NBX0)
inactive: [1] -0.129 | vorinostat 0.34 | silmitasertib -0.19 | [2] 0.115 | entospletinib 0.087

RELN (UniProt P78509)
inactive: [1] 0.016 | vorinostat 0.088 | silmitasertib -0.049 | [2] 0.006 | entospletinib -0.037

QTRT2 isoform 4 (UniProt Q9H974)
Chain of UniProt Q9H974 (Q9H974 whole entry, looked up): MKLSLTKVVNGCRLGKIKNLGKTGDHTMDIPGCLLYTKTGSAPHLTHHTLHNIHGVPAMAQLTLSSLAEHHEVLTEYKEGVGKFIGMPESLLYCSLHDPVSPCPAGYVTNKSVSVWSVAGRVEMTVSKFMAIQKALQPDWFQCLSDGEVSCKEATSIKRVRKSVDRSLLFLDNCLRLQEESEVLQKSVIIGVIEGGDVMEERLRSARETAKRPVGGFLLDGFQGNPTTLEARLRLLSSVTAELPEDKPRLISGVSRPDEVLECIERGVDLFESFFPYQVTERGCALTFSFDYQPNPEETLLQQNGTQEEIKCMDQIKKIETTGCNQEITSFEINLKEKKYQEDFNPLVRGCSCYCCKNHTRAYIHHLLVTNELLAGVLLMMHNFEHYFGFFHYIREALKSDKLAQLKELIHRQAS
inactive: [1] 0.004 | vorinostat 0.079 | silmitasertib -0.011 | [2] -0.007 | entospletinib 0.022

SELENOK (UniProt Q9Y6D0)
inactive: [1] -0.192

RHAG (UniProt Q02094)
Chain of UniProt Q02094 (Q02094 whole entry, looked up): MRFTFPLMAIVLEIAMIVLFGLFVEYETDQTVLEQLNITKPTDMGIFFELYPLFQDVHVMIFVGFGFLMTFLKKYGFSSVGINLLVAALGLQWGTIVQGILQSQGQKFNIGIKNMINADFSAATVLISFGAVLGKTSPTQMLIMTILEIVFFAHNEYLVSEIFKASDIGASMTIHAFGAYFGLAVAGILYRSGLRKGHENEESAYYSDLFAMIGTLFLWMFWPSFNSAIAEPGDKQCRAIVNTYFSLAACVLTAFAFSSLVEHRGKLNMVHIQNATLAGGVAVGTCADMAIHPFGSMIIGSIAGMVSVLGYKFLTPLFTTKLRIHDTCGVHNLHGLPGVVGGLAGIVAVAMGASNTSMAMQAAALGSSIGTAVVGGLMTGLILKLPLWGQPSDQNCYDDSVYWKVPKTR
inactive: [1] 0.031 | vorinostat -0.026 | silmitasertib 0.153 | [2] 0.015 | entospletinib -0.03

RAD50 isoform 2 (UniProt Q92878)
active: vorinostat -0.458
inactive: [1] -0.005 | silmitasertib 0.024 | [2] -0.009 | entospletinib -0.003

RCAN1 (UniProt P53805)
Chain of UniProt P53805 (P53805 whole entry, looked up): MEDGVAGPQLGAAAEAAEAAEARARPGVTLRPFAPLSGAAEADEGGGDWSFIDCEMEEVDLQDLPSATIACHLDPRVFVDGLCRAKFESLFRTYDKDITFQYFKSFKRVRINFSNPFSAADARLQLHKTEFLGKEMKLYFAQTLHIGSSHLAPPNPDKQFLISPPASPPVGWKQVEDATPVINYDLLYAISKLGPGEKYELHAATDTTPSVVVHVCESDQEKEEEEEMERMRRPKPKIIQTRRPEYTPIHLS
inactive: [1] 0.082 | vorinostat -0.197 | silmitasertib 0.02 | [2] 0.02 | entospletinib 0.031

SCAF1 (UniProt Q9H7N4)
Chain of UniProt Q9H7N4 (Q9H7N4 whole entry, looked up): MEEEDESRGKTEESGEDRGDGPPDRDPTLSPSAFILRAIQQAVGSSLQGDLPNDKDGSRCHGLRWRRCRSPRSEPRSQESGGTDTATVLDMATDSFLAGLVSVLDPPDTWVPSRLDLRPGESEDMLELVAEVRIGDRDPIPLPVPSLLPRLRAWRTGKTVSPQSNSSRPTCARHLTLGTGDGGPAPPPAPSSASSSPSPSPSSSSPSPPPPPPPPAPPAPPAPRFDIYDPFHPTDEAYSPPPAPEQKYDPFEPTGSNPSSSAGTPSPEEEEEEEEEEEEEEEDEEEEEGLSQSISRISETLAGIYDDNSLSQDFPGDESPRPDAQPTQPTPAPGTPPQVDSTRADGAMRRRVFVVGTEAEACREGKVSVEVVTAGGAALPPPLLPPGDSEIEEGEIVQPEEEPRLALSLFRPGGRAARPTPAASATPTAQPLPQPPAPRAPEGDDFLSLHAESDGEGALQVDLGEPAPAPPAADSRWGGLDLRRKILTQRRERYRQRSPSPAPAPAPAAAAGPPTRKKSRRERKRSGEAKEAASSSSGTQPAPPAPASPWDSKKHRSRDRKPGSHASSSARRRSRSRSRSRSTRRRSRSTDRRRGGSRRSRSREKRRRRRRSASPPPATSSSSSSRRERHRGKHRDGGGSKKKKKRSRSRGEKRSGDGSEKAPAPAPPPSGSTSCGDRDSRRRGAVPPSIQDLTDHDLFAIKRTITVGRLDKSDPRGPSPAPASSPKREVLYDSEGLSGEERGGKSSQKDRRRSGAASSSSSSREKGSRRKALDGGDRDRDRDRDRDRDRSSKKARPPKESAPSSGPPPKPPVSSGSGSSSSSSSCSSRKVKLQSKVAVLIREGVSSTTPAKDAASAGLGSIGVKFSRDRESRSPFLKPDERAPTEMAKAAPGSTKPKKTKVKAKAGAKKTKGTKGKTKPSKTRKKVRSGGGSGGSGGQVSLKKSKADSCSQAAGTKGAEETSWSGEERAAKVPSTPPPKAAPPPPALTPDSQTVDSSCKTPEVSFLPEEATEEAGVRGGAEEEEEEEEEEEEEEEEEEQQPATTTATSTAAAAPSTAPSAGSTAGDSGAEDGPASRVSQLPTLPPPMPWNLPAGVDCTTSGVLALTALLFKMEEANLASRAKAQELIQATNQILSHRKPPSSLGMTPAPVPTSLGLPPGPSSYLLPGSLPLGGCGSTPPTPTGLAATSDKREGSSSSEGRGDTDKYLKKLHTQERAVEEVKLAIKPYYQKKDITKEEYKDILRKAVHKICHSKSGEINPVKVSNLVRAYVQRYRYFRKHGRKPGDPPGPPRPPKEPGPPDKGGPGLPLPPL
inactive: [1] -0.172 | vorinostat -0.076 | silmitasertib 0.042 | [2] -0.04 | entospletinib 0.025

RPS6KA3 (UniProt P51812)
inactive: [1] -0.017 | vorinostat -0.384 | silmitasertib 0.362 | [2] 0.181 | entospletinib -0.052

RANBP6 (UniProt O60518)
active: vorinostat -0.345
inactive: [1] 0.013 | silmitasertib 0.054 | [2] 0.041 | entospletinib 0.011

RECQL5 (UniProt O94762)
active: vorinostat -0.307
inactive: [1] -0.063 | silmitasertib -0.094 | [2] 0.03 | entospletinib 0.024

RIOK2 (UniProt Q9BVS4)
inactive: [1] -0.022 | vorinostat -0.098 | silmitasertib 0.096 | [2] 0.008 | entospletinib 0.315

RBBP8 isoform 2 (UniProt Q99708)
inactive: [1] -0.035 | vorinostat 0.076 | silmitasertib -0.13 | [2] -0.028 | entospletinib -0.002

RBMX (UniProt P38159)
Chain of UniProt P38159 (P38159 whole entry, looked up): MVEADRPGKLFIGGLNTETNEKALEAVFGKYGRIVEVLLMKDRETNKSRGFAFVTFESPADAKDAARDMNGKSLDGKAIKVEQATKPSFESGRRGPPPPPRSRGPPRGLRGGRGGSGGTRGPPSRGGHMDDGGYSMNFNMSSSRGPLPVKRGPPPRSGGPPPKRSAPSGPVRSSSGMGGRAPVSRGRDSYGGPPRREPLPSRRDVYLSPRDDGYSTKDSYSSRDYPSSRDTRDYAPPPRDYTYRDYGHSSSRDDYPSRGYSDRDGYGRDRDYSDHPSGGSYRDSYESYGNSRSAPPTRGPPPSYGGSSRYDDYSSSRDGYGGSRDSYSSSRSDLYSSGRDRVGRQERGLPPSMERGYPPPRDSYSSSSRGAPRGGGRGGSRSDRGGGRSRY
inactive: [1] -0.043 | vorinostat 0.065 | silmitasertib 0.048 | [2] -0.022 | entospletinib 0.008

RSU1 (UniProt Q15404)
inactive: [1] 0.018 | vorinostat 0.15 | silmitasertib 0 | [2] 0.034 | entospletinib 0.003

RNF149 (UniProt Q8NC42)
Chain of UniProt Q8NC42 (Q8NC42 whole entry, looked up): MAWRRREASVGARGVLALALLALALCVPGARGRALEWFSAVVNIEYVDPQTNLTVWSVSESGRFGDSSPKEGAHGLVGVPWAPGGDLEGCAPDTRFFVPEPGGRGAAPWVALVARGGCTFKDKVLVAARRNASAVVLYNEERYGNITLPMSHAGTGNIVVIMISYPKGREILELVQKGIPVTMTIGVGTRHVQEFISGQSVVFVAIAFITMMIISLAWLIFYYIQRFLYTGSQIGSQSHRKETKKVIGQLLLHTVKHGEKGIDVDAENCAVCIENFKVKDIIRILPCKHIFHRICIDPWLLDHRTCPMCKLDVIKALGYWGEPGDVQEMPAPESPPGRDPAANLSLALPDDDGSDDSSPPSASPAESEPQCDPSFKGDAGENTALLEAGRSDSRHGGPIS
inactive: [1] 0.036 | vorinostat 0.098 | silmitasertib 0.013 | [2] 0.015

RPS6KA1 (UniProt Q15418)
Chain of UniProt Q15418 (Q15418 whole entry, looked up): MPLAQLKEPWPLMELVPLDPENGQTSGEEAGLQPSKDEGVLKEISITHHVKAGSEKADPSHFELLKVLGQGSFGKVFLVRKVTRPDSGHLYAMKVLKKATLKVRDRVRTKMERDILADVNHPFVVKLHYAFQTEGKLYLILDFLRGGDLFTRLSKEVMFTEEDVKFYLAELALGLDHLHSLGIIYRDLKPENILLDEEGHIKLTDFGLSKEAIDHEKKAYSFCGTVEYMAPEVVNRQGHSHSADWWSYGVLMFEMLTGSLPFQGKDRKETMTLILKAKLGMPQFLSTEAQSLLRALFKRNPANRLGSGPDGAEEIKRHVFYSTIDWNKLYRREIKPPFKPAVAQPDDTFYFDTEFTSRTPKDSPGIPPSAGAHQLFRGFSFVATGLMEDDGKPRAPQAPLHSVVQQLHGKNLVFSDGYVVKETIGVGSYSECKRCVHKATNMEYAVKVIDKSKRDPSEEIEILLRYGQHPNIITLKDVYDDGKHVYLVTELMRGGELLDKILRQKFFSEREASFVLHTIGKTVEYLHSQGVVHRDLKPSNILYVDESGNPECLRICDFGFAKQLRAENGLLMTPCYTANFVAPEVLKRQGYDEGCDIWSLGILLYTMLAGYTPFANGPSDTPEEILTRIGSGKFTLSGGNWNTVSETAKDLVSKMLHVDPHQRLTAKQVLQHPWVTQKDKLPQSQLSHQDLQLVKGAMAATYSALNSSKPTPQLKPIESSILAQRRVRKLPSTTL
active: silmitasertib 0.553
inactive: [1] 0.014 | vorinostat -0.157 | [2] 0.123 | entospletinib -0.038

Source: the supplement of paper PMC10849652
